Data as given in publication PMC11006913.
Positions count from the first letter of the chain named.

Key:
Experiment in all cases: PBM; 200 nM protein, PBS
Details in all cases: dsDNA, one strand shown
[1] = molecular target: T1, VENTX (Homo sapiens, UniProt O95231 78-163, R121Q)
T1 sequence: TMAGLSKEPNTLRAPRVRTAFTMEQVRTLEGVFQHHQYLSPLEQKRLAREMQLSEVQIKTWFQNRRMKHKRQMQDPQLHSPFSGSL

[2] = molecular target: T2, VENTX (Homo sapiens, UniProt O95231 78-163)
T2 sequence: T1 sequence with Q44R

[3] = molecular target: T3, VENTX (Homo sapiens, UniProt O95231 78-163, Y115F)
T3 sequence: T1 sequence with Y38F, Q44R

[4] = molecular target: HOXD13 (Homo sapiens, UniProt P35453 263-343)
[5] = molecular target: HOXD13 (Homo sapiens, UniProt P35453 263-343, T313A)
[6] = molecular target: ALX1 (Homo sapiens, UniProt Q15699 118-204, L144V)
[7] = molecular target: ALX1 (Homo sapiens, UniProt Q15699 118-204, L144R)
[8] = molecular target: ALX1 (Homo sapiens, UniProt Q15699 118-204)
[9] = molecular target: VAX1 (Homo sapiens, UniProt Q5SQQ9 86-172)
[10] = molecular target: VAX1 (Homo sapiens, UniProt Q5SQQ9 86-172, T142I)
[11] = molecular target: VAX1 (Homo sapiens, UniProt Q5SQQ9 86-172, K157R)
[12] = molecular target: T4, NKX2-6 (Homo sapiens, UniProt A6NCS4 118-204, R150C)
T4 sequence: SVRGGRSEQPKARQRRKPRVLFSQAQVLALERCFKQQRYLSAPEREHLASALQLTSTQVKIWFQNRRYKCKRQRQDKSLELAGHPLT

[13] = molecular target: MSX2 (Homo sapiens, UniProt P35548 130-214, R199I)
[14] = molecular target: MSX2 (Homo sapiens, UniProt P35548 130-214)
[15] = molecular target: MSX2 (Homo sapiens, UniProt P35548 130-214, F161Y)
[16] = molecular target: PROP1 (Homo sapiens, UniProt O75360 56-141)
[17] = molecular target: PROP1 (Homo sapiens, UniProt O75360 56-141, R99H)
[18] = molecular target: PROP1 (Homo sapiens, UniProt O75360 56-141, F88S)
[19] = molecular target: ALX3 (Homo sapiens, UniProt O95076 139-225, N203Q)
[20] = molecular target: T5, NKX2-6 (Homo sapiens, UniProt A6NCS4 118-204)
T5 sequence: T4 sequence with C33R

[21] = molecular target: ALX3 (Homo sapiens, UniProt O95076 139-225)
[22] = molecular target: ALX3 (Homo sapiens, UniProt O95076 139-225, L168Q)
[23] = molecular target: T6, NKX2-6 (Homo sapiens, UniProt A6NCS4 118-204, F151L)
T6 sequence: T4 sequence with C33R, F34L

[24] = molecular target: ALX3 (Homo sapiens, UniProt O95076 139-225, L168V)
[25] = molecular target: ALX3 (Homo sapiens, UniProt O95076 139-225, N203S)
[26] = molecular target: HOXB6 (Homo sapiens, UniProt P17509 132-218, K202E)
[27] = molecular target: HOXB6 (Homo sapiens, UniProt P17509 132-218)
Chain of HOXB6 (Homo sapiens, UniProt P17509 132-218) (P17509 132-218): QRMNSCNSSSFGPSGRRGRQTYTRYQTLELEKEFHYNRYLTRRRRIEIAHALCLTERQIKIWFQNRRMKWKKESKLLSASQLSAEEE

Chain of ALX1 (Homo sapiens, UniProt Q15699 118-204, L144V) (Q15699 118-204 L144V): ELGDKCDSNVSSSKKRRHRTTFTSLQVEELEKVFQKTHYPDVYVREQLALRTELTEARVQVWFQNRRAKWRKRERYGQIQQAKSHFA
Chain of ALX1 (Homo sapiens, UniProt Q15699 118-204, L144R) (Q15699 118-204 L144R): as the sequence (Q15699 118-204 L144V) above, with V27R counted along it
Chain of ALX1 (Homo sapiens, UniProt Q15699 118-204) (Q15699 118-204): as the sequence (Q15699 118-204 L144V) above, with V27L counted along it
Chain of HOXD13 (Homo sapiens, UniProt P35453 263-343) (P35453 263-343): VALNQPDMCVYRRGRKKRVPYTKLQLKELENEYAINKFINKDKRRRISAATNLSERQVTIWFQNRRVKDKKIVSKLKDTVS
Chain of MSX2 (Homo sapiens, UniProt P35548 130-214, R199I) (P35548 130-214 R199I): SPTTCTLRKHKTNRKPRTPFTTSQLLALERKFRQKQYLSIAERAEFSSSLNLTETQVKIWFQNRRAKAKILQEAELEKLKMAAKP
Chain of HOXD13 (Homo sapiens, UniProt P35453 263-343, T313A) (P35453 263-343 T313A): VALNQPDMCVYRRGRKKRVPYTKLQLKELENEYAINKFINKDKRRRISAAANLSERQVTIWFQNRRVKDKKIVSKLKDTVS
Chain of VAX1 (Homo sapiens, UniProt Q5SQQ9 86-172, K157R) (Q5SQQ9 86-172 K157R): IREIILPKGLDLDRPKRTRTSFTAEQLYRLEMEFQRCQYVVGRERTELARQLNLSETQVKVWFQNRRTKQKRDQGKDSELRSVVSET
Chain of ALX3 (Homo sapiens, UniProt O95076 139-225, N203Q) (O95076 139-225 N203Q): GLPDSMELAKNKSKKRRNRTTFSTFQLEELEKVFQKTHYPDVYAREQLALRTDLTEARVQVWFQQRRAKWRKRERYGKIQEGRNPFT
Chain of VAX1 (Homo sapiens, UniProt Q5SQQ9 86-172) (Q5SQQ9 86-172): as the sequence (Q5SQQ9 86-172 K157R) above, with R72K counted along it
Chain of ALX3 (Homo sapiens, UniProt O95076 139-225, L168V) (O95076 139-225 L168V): as the sequence (O95076 139-225 N203Q) above, with L30V, Q65N counted along it
Chain of HOXB6 (Homo sapiens, UniProt P17509 132-218, K202E) (P17509 132-218 K202E): as the sequence (P17509 132-218) above, with K71E counted along it
Chain of VAX1 (Homo sapiens, UniProt Q5SQQ9 86-172, T142I) (Q5SQQ9 86-172 T142I): as the sequence (Q5SQQ9 86-172 K157R) above, with T57I, R72K counted along it
Chain of MSX2 (Homo sapiens, UniProt P35548 130-214, F161Y) (P35548 130-214 F161Y): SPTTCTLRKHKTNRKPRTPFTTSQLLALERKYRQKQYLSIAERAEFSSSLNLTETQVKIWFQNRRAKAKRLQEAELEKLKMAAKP
Chain of MSX2 (Homo sapiens, UniProt P35548 130-214) (P35548 130-214): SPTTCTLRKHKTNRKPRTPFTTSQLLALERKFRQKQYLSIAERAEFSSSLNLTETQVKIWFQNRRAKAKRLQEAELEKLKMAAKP
Chain of ALX3 (Homo sapiens, UniProt O95076 139-225, N203S) (O95076 139-225 N203S): as the sequence (O95076 139-225 N203Q) above, with Q65S counted along it
Chain of PROP1 (Homo sapiens, UniProt O75360 56-141, F88S) (O75360 56-141 F88S): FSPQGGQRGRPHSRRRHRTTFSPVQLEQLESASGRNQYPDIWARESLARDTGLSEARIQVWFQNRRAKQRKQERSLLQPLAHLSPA
Chain of ALX3 (Homo sapiens, UniProt O95076 139-225, L168Q) (O95076 139-225 L168Q): as the sequence (O95076 139-225 N203Q) above, with L30Q, Q65N counted along it
Chain of PROP1 (Homo sapiens, UniProt O75360 56-141, R99H) (O75360 56-141 R99H): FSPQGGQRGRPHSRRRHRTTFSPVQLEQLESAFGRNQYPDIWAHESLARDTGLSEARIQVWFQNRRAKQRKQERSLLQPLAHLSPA
Chain of ALX3 (Homo sapiens, UniProt O95076 139-225) (O95076 139-225): as the sequence (O95076 139-225 N203Q) above, with Q65N counted along it
Chain of PROP1 (Homo sapiens, UniProt O75360 56-141) (O75360 56-141): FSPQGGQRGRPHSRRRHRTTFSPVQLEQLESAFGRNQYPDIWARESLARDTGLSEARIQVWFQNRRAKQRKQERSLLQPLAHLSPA

**Q.** ACTTATAA was tested. Which binding signal [1] did it give?
**A.** Its binding signal is 9.95 upbm affinity estimate (log intensity, higher = more binding, comparable within an allelic series).

**Q.** And the binding signal [2]?
**A.** Its binding signal is 10.5 upbm affinity estimate (log intensity, higher = more binding, comparable within an allelic series).

**Q.** What about the binding signal [3] of the same sequence?
**A.** The binding signal was 10 upbm affinity estimate (log intensity, higher = more binding, comparable within an allelic series).

**Q.** What about the binding signal [4] of the same sequence?
**A.** Its binding signal is 11.3 upbm affinity estimate (log intensity, higher = more binding, comparable within an allelic series).

**Q.** What about the binding signal [5] of the same sequence?
**A.** Its binding signal is 11 upbm affinity estimate (log intensity, higher = more binding, comparable within an allelic series).

**Q.** For GCCCCGGC, which binding signal [1] is on record?
**A.** The binding signal was 8.07 upbm affinity estimate (log intensity, higher = more binding, comparable within an allelic series).

**Q.** What about the binding signal [2] of the same sequence?
**A.** The binding signal was 7.98 upbm affinity estimate (log intensity, higher = more binding, comparable within an allelic series).

**Q.** And the binding signal [3]?
**A.** The binding signal was 7.96 upbm affinity estimate (log intensity, higher = more binding, comparable within an allelic series).

**Q.** What about the binding signal [6] of the same sequence?
**A.** The binding signal was 6.69 upbm affinity estimate (log intensity, higher = more binding, comparable within an allelic series).

**Q.** And the binding signal [7]?
**A.** Its binding signal is 6.67 upbm affinity estimate (log intensity, higher = more binding, comparable within an allelic series).

**Q.** What about the binding signal [8] of the same sequence?
**A.** Its binding signal is 6.32 upbm affinity estimate (log intensity, higher = more binding, comparable within an allelic series).

**Q.** With CCCACGCA as the sequence, how does the binding signal [1] read?
**A.** The binding signal was 8.08 upbm affinity estimate (log intensity, higher = more binding, comparable within an allelic series).

**Q.** And the binding signal [2]?
**A.** The binding signal was 7.93 upbm affinity estimate (log intensity, higher = more binding, comparable within an allelic series).

**Q.** What about the binding signal [3] of the same sequence?
**A.** Its binding signal is 7.96 upbm affinity estimate (log intensity, higher = more binding, comparable within an allelic series).

**Q.** What about the binding signal [9] of the same sequence?
**A.** The binding signal was 7.08 upbm affinity estimate (log intensity, higher = more binding, comparable within an allelic series).

**Q.** What about the binding signal [10] of the same sequence?
**A.** The binding signal was 7.21 upbm affinity estimate (log intensity, higher = more binding, comparable within an allelic series).

**Q.** What about the binding signal [11] of the same sequence?
**A.** Its binding signal is 7.04 upbm affinity estimate (log intensity, higher = more binding, comparable within an allelic series).

**Q.** CGGGTCGC was tested. Which binding signal [1] did it give?
**A.** The binding signal was 8.13 upbm affinity estimate (log intensity, higher = more binding, comparable within an allelic series).

**Q.** And the binding signal [2]?
**A.** The binding signal was 8.41 upbm affinity estimate (log intensity, higher = more binding, comparable within an allelic series).

**Q.** And the binding signal [3]?
**A.** The binding signal was 8.28 upbm affinity estimate (log intensity, higher = more binding, comparable within an allelic series).

**Q.** What about the binding signal [12] of the same sequence?
**A.** Its binding signal is 9.33 upbm affinity estimate (log intensity, higher = more binding, comparable within an allelic series).

**Q.** And the binding signal [13]?
**A.** Its binding signal is 9.47 upbm affinity estimate (log intensity, higher = more binding, comparable within an allelic series).

**Q.** What about the binding signal [14] of the same sequence?
**A.** The binding signal was 9.59 upbm affinity estimate (log intensity, higher = more binding, comparable within an allelic series).

**Q.** And the binding signal [15]?
**A.** The binding signal was 9.55 upbm affinity estimate (log intensity, higher = more binding, comparable within an allelic series).

**Q.** How did the binding signal [1] turn out when CTCCGTCC was run?
**A.** Its binding signal is 8.11 upbm affinity estimate (log intensity, higher = more binding, comparable within an allelic series).

**Q.** What about the binding signal [2] of the same sequence?
**A.** Its binding signal is 8.05 upbm affinity estimate (log intensity, higher = more binding, comparable within an allelic series).

**Q.** What about the binding signal [3] of the same sequence?
**A.** Its binding signal is 8.03 upbm affinity estimate (log intensity, higher = more binding, comparable within an allelic series).

**Q.** And the binding signal [6]?
**A.** The binding signal was 6.35 upbm affinity estimate (log intensity, higher = more binding, comparable within an allelic series).

**Q.** What about the binding signal [7] of the same sequence?
**A.** The binding signal was 6.21 upbm affinity estimate (log intensity, higher = more binding, comparable within an allelic series).

**Q.** And the binding signal [16]?
**A.** The binding signal was 6.5 upbm affinity estimate (log intensity, higher = more binding, comparable within an allelic series).

**Q.** And the binding signal [17]?
**A.** Its binding signal is 6.55 upbm affinity estimate (log intensity, higher = more binding, comparable within an allelic series).

**Q.** And the binding signal [18]?
**A.** Its binding signal is 6.51 upbm affinity estimate (log intensity, higher = more binding, comparable within an allelic series).

**Q.** What about the binding signal [8] of the same sequence?
**A.** Its binding signal is 6.3 upbm affinity estimate (log intensity, higher = more binding, comparable within an allelic series).

**Q.** How did the binding signal [1] turn out when CGAGCCGC was run?
**A.** The binding signal was 8.16 upbm affinity estimate (log intensity, higher = more binding, comparable within an allelic series).

**Q.** And the binding signal [2]?
**A.** Its binding signal is 8.17 upbm affinity estimate (log intensity, higher = more binding, comparable within an allelic series).

**Q.** What about the binding signal [3] of the same sequence?
**A.** Its binding signal is 8.15 upbm affinity estimate (log intensity, higher = more binding, comparable within an allelic series).

**Q.** What about the binding signal [19] of the same sequence?
**A.** The binding signal was 7.74 upbm affinity estimate (log intensity, higher = more binding, comparable within an allelic series).

**Q.** What about the binding signal [20] of the same sequence?
**A.** The binding signal was 9.49 upbm affinity estimate (log intensity, higher = more binding, comparable within an allelic series).

**Q.** What about the binding signal [21] of the same sequence?
**A.** The binding signal was 7.82 upbm affinity estimate (log intensity, higher = more binding, comparable within an allelic series).

**Q.** What about the binding signal [22] of the same sequence?
**A.** The binding signal was 7.81 upbm affinity estimate (log intensity, higher = more binding, comparable within an allelic series).

**Q.** And the binding signal [23]?
**A.** Its binding signal is 9.16 upbm affinity estimate (log intensity, higher = more binding, comparable within an allelic series).

**Q.** And the binding signal [24]?
**A.** Its binding signal is 7.75 upbm affinity estimate (log intensity, higher = more binding, comparable within an allelic series).

**Q.** And the binding signal [25]?
**A.** The binding signal was 7.79 upbm affinity estimate (log intensity, higher = more binding, comparable within an allelic series).

**Q.** Which results are given for AGGTCAGG?
**A.** binding signal [1]: 8.18 upbm affinity estimate (log intensity, higher = more binding, comparable within an allelic series); binding signal [2]: 8.14 upbm affinity estimate (log intensity, higher = more binding, comparable within an allelic series); binding signal [3]: 8.06 upbm affinity estimate (log intensity, higher = more binding, comparable within an allelic series)

**Q.** Which results are given for AAATTACC?
**A.** binding signal [1]: 11.1 upbm affinity estimate (log intensity, higher = more binding, comparable within an allelic series); binding signal [2]: 11.5 upbm affinity estimate (log intensity, higher = more binding, comparable within an allelic series); binding signal [3]: 11 upbm affinity estimate (log intensity, higher = more binding, comparable within an allelic series); binding signal [26]: 9.94 upbm affinity estimate (log intensity, higher = more binding, comparable within an allelic series); binding signal [27]: 11.6 upbm affinity estimate (log intensity, higher = more binding, comparable within an allelic series)
